Screening data deposited in PubChem by National Center for Advancing Translational Sciences (NCATS).
GCN5L2 inh: qHTS Assay for Inhibitors of GCN5L2. GCN5L2 HAT assay, ThioGlo1 CoA-SH fluorescence. AID 504327, 2011. Potency, µM (series often up to 58.9 µM), hits mostly inhibitors. Histone acetyltransferase KAT2A (Homo sapiens), Q92830. 390,000 compounds, 0.21% hits
Target sequence (Q92830 whole entry, looked up): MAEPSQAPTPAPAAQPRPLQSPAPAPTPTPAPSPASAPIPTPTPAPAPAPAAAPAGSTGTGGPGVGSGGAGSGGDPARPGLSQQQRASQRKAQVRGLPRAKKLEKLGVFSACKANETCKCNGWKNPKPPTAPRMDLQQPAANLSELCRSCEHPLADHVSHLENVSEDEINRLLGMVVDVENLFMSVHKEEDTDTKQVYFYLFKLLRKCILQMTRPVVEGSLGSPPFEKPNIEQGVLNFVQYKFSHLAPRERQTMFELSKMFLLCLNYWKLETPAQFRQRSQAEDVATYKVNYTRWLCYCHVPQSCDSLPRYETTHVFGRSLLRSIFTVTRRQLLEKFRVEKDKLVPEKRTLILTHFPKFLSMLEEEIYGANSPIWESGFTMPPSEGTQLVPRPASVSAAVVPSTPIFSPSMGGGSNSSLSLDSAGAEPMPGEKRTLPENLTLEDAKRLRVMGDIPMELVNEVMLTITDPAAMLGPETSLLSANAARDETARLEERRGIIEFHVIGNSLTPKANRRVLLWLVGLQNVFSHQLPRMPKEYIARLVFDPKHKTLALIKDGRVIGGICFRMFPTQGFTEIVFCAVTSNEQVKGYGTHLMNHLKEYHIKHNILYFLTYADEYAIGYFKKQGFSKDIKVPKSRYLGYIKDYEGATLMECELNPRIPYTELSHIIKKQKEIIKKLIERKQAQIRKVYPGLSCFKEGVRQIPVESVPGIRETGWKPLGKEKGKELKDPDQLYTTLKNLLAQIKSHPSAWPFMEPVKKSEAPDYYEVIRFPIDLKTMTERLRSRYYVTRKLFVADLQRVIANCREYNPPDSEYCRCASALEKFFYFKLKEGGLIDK
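ThioGlo1-coupled HAT assay: 20nM GCN5L2, 70uM acetyl-CoA, 75uM H3(1-25) peptide, pH 7.5. Fluorescence read at 340/540nm at start and after 20 min at room temperature.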
VDR inhibitor: Inhibitors of the vitamin D receptor (VDR): qHTS | VDR-SRC2-3 peptide fluorescence polarization, 2 h | Potency, µM, most hits filed as inhibitors | 400,000 compounds, 0.93% hits
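Signal is fluorescence polarization, reporting how far test compounds block the interaction of VDR with the SRC2-3 coregulator peptide after a 2 h room-temperature incubation.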
TDP1 block: qHTS Assay for Inhibitors of Tyrosyl-DNA Phosphodiesterase (TDP1) | Potency, µM (doses to about 130 µM), usual class: inhibitors | 350,000 compounds, 0.28% hits | Tyrosyl-DNA phosphodiesterase 1 (Homo sapiens), Q9NUW8 | AID 485290, 2010 | recombinant TDP1, AlphaScreen DNA substrate cleavage; further: nearly all actives have a fitted effect of over 40% in size
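Enzyme-compound mixtures sat 15 min at room temperature, followed by a 5 min reaction with 15 nM final substrate and 10 min with AlphaScreen beads. Recombinant human Tdp1 was used at 1 nM final.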
PLK1 PBD block: qHTS for Inhibitors of PLK1-PDB (polo-like kinase 1 - polo-box domain): Primary Screen; AID 720504, 2013; Serine/threonine-protein kinase PLK1 (Homo sapiens), P53350; 360,000 compounds, 2.8% hits; Potency, µM, usual class: inhibitors; Plk1 PBD binding of FITC phosphopeptide, fluorescence polarization; further: series mostly up to about 57 µM; nearly all actives have a fitted effect of over 65% in size
TDP1 cell CPT: qHTS for Inhibitors of human tyrosyl-DNA phosphodiesterase 1 (TDP1): qHTS in cells in presence of CPT | AID 686979, 2013 | 420,000 compounds, 12% hits | chicken DT40 Tdp1-/-;hTDP1 cells + 20 nM CPT, ATP luminescence, 48 h | Potency, µM (highest dose often 46.2 µM), hits mostly inhibitors; further: nearly all actives have a fitted effect of over 55% in size
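Chicken DT40 Tdp1-/- cells stably complemented with human TDP1 were seeded at 400 cells/well in medium containing 20 nM camptothecin, exposed to pin-transferred compounds, and grown at 37 °C for at least 48 hr. Viability was read as ATP luminescence.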
DT40 TDP1 no CPT: qHTS for Inhibitors of human tyrosyl-DNA phosphodiesterase 1 (TDP1): qHTS in cells in absence of CPT; AID 686978, 2013; DT40 Tdp1-/- hTDP1 cells, no CPT, ATP luminescence, 48 h; Potency, µM (top dose mostly 46.2 µM), hits mostly inhibitors; 420,000 compounds, 15% hits; further: nearly all actives have a fitted effect of over 55% in size
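Luminescent ATP content (CellTiter-Glo) served as the growth readout. Knockout chicken DT40 cells expressing human TDP1 were exposed to compounds without camptothecin for a minimum 48 hr at 37 °C.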
Numbers stand for hits; ! = a repeat was not active; [ ] = another dose, or the depositor's remark. This is a sample that favours compounds with a hit; in the whole collection about 18% have one here. The call rests on the fitted dose curve; in most records, active means well fitted curve in the direction sought with a large enough effect; inconclusive means small, poorly fitted or top-dose-only effect, or another doubt; inactive means no such curve, though single readings can be large; an effect the other way counts as inactive or inconclusive.

Results for CN(C(=O)CSC1=Nc2ccccc2C2=NC(c3ccccc3)C(=O)N12)C1CCCCC1 (stereo unspecified) ?
GCN5L2 inh: inactive; VDR inhibitor: inactive; TDP1 block: inactive; PLK1 PBD block: inconclusive; TDP1 cell CPT: 21µM; DT40 TDP1 no CPT: inconclusive

How did Cc1cccc(/C=C\c2nc3ccccc3c(=O)[nH]2)c1 do in these assays?
GCN5L2 inh: inactive; VDR inhibitor: inactive; TDP1 block: inactive; PLK1 PBD block: inactive; TDP1 cell CPT: 21µM; DT40 TDP1 no CPT: 18µM

Results for OCC1(CO)COC(C(Cl)(Cl)Cl)OC1 ?
GCN5L2 inh: inactive; VDR inhibitor: inactive; TDP1 block: inactive; TDP1 cell CPT: inactive; DT40 TDP1 no CPT: inactive

Results for Cc1nc2ccc(NC(=O)CCC3CCCC3)cc2s1 ?
GCN5L2 inh: inactive; VDR inhibitor: inactive; TDP1 block: inactive; PLK1 PBD block: inactive; TDP1 cell CPT: inactive; DT40 TDP1 no CPT: inactive

What do the screens show for `Cc1c(C(=O)N(C)C2CCOC2)cnn1-c1ncc2c(n1)-c1ccccc1CCC2` (stereo unspecified)?
TDP1 cell CPT: inactive[9.04 µM]; DT40 TDP1 no CPT: inactive

How did CC(C)CC(N)c1csc(Nc2ccccn2)n1 (stereo unspecified) do in these assays?
PLK1 PBD block: inactive; TDP1 cell CPT: 14.6µM; DT40 TDP1 no CPT: inconclusive

How did Cc1cc(C)[n+](-c2ccc(Oc3ccccc3)c(S(=O)(=O)[O-])c2)[nH]1 do in these assays?
GCN5L2 inh: inactive; VDR inhibitor: inconclusive; PLK1 PBD block: 26.7µM; TDP1 cell CPT: inconclusive; DT40 TDP1 no CPT: inactive

What do the screens show for `CCOC(=O)c1c(C)[nH]c(CCC(=O)Nc2cc(C)ccc2OC)c1C`?
GCN5L2 inh: inactive; VDR inhibitor: inactive; TDP1 block: inactive; TDP1 cell CPT: inconclusive; DT40 TDP1 no CPT: 16µM

How did COc1ccc(C(=O)Nc2nc3c(s2)CCCC3)cc1Cl do in these assays?
GCN5L2 inh: inactive; VDR inhibitor: inactive; TDP1 block: inactive; TDP1 cell CPT: inconclusive; DT40 TDP1 no CPT: 15µM

What do the screens show for `COc1ccc(N=c2ssnc2Cl)cc1`?
GCN5L2 inh: 13µM; VDR inhibitor: inconclusive; TDP1 block: inactive; PLK1 PBD block: 1.7µM; TDP1 cell CPT: 7.3µM; DT40 TDP1 no CPT: 9.2µM

What do the screens show for `Cc1ccc(C)c(OCC(=O)Nc2cc(NC(=O)COc3cc(C)ccc3C)cc(C(=O)O)c2)c1`?
GCN5L2 inh: inconclusive; VDR inhibitor: inactive; TDP1 block: 50µM; PLK1 PBD block: inactive; TDP1 cell CPT: inactive; DT40 TDP1 no CPT: inconclusive

Results for Cn1c(=O)c2sccc2n2c(CCC(=O)N3CCN(c4ccccc4)CC3)nnc12 ?
GCN5L2 inh: inactive; VDR inhibitor: inactive; TDP1 block: inactive; TDP1 cell CPT: inconclusive; DT40 TDP1 no CPT: inactive

How did CC(C)C(C)/C=C/C(C)C1CCC2C3=CCC4CC(=O)CC[C@@]4(C)C3CC[C@]21C (stereo partly specified) do in these assays?
GCN5L2 inh: inactive; VDR inhibitor: inactive; TDP1 block: inactive; TDP1 cell CPT: inactive; DT40 TDP1 no CPT: inactive

Results for N#C/C(=C\c1ccc(O)c(O)c1)C(=O)Nc1ccccc1 ?
GCN5L2 inh: inactive; VDR inhibitor: 12.6µM!; TDP1 block: inactive; PLK1 PBD block: inactive; TDP1 cell CPT: 23.7µM; DT40 TDP1 no CPT: 10µM

Results for CCOC(=O)c1c(CN2CCNCC2)nc2ccc(Cl)cc2c1-c1ccccc1 ?
VDR inhibitor: inactive; PLK1 PBD block: inactive; TDP1 cell CPT: 4.6µM; DT40 TDP1 no CPT: 4.6µM

How did COc1ccc(-n2c(C)cc(C(=O)CN3C(=O)c4ccccc4C3=O)c2C)cc1 do in these assays?
GCN5L2 inh: inconclusive; VDR inhibitor: inactive; TDP1 block: inactive; PLK1 PBD block: inactive; TDP1 cell CPT: inactive; DT40 TDP1 no CPT: inconclusive

What do the screens show for `CN(Cc1ccccc1)C(=O)c1ccc(NC(=O)Cc2cccc(NC(=O)C3CCCN(C(=O)CCc4ccccc4)C3)c2)cc1` (stereo unspecified)?
GCN5L2 inh: inactive; VDR inhibitor: inactive; TDP1 block: inactive; PLK1 PBD block: inactive; TDP1 cell CPT: inconclusive; DT40 TDP1 no CPT: inconclusive

Results for COc1ccc(N2CCN(C(=O)c3ccc(CS(=O)c4cccc(Cl)c4)o3)CC2)cc1 (stereo unspecified) ?
PLK1 PBD block: inactive; TDP1 cell CPT: 16µM; DT40 TDP1 no CPT: 15µM

How did CC1=C(SCCC#N)S/C(=C2\SC(C)=C(SCCC#N)S2)S1 do in these assays?
GCN5L2 inh: inactive; VDR inhibitor: inactive; TDP1 block: inactive; PLK1 PBD block: 12µM; TDP1 cell CPT: inactive; DT40 TDP1 no CPT: inconclusive

Results for CCN(CCn1cccn1)C(=O)c1cc(COc2ccccc2SC)on1 ?
GCN5L2 inh: inactive; VDR inhibitor: inactive; TDP1 block: inactive; PLK1 PBD block: inactive; TDP1 cell CPT: inconclusive; DT40 TDP1 no CPT: inconclusive

How did CCOc1ccc(-c2c(=O)n(OCc3nc4ccccc4[nH]3)c3ccccc3[n+]2[O-])cc1 do in these assays?
GCN5L2 inh: inactive; VDR inhibitor: inactive; TDP1 block: inactive; PLK1 PBD block: inactive; TDP1 cell CPT: inconclusive; DT40 TDP1 no CPT: 23µM

Results for Cc1ccc(NC(=O)Cn2c(O)c(N=NC(=O)c3cc4ccccc4cc3O)c3ccccc32)cc1 ?
GCN5L2 inh: inactive; VDR inhibitor: inactive; TDP1 block: inactive; PLK1 PBD block: inactive; TDP1 cell CPT: 7.3µM; DT40 TDP1 no CPT: 7.3µM

What do the screens show for `CN(c1ccccc1)S(=O)(=O)c1cccc(NC(=O)CCNC(=O)c2ccc(Cl)cc2)c1`?
GCN5L2 inh: inactive; VDR inhibitor: inactive; TDP1 block: inactive; PLK1 PBD block: inactive; TDP1 cell CPT: 23µM; DT40 TDP1 no CPT: inconclusive

How did COc1ccc(S(=O)(=O)N2CCCC2CNC(=O)C(=O)NCc2ccccc2Cl)cc1 (stereo unspecified) do in these assays?
GCN5L2 inh: inactive; VDR inhibitor: inactive; PLK1 PBD block: inactive; TDP1 cell CPT: inconclusive; DT40 TDP1 no CPT: 23µM

How did Cc1c(N=Cc2cccs2)c(=O)n(-c2ccccc2)n1C do in these assays?
GCN5L2 inh: inactive; VDR inhibitor: inactive; TDP1 block: inactive; PLK1 PBD block: inactive; TDP1 cell CPT: inactive; DT40 TDP1 no CPT: inactive

How did Cc1ccc(Cl)cc1N1C(=O)N(Cc2ccc(C#N)cc2)c2ccccc2S1(=O)=O do in these assays?
GCN5L2 inh: inactive; VDR inhibitor: inactive; TDP1 block: inactive; TDP1 cell CPT: inconclusive; DT40 TDP1 no CPT: inconclusive
